Drawing on PubChem BioAssay (NCI), this text covers growth for eight compounds.

Among the test systems are HCT-15 colon; HT29 colon; SNB-75 CNS; SNB-19 CNS; U251 CNS; PC-3 prostate; SK-MEL-5 melanoma; UACC-62 melanoma; LOX IMVI melanoma; SK-MEL-28 melanoma; SK-MEL-2 melanoma; EKVX NSCLC; SN12C renal; UO-31 renal; TK-10 renal; ACHN renal; CAKI-1 renal; A498 renal; CCRF-CEM leukemia; MOLT-4 leukemia.
What all share (assay): NCI-60 one-dose screen, 48 h (100 = growth as untreated, 0 = no growth, -100 = all killed)
What all share (conditions): 10 µM unless noted

About 83,000 compounds went through this panel and 20% of them were active in at least one assay; those are over-represented in the sample as a whole.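 Cell lines were cultured in 96-well plates, exposed to a single compound concentration, and assessed for percent growth 48 hours later.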 A number with no mark means an inactive call. The source made the active and inactive calls. How the source made its calls: active means growth percent below 10; inactive means the rest.

For the compound `CCOC(=O)C1=NN(c2ccccc2)C(=O)/C1=C\N1C(=O)CC(=O)NC1=S`, the growth was 105% in the assay on HCT-15 colon; 99.7% in the assay with HT29 colon; 10.6% in the assay with SNB-75 CNS; 97.4% in the assay on SNB-19 CNS; 91% in the assay with U251 CNS; 96.4% with PC-3 prostate. Besides, the growth with SK-MEL-5 melanoma was 99.6%; with UACC-62 melanoma, 87.5%; with LOX IMVI melanoma, 93.7%; with SK-MEL-28 melanoma, 114%; in the assay with SK-MEL-2 melanoma it was 98%; with EKVX NSCLC, 103%. Besides, the growth with SN12C renal is 95.6%; with UO-31 renal, 77.4%; in the assay on TK-10 renal, 96%; with ACHN renal it was 101%; in the assay on CAKI-1 renal it was 41.2%; in the assay on A498 renal, 104%. Moreover, the growth in the assay with CCRF-CEM leukemia is 96.2%; in the assay with MOLT-4 leukemia it was 99%.

For `O=C(Cn1c(-c2ccc([N+](=O)[O-])cc2)nc2ccccc21)NNC(=O)c1cccnc1`, the growth with HCT-15 colon was 80.9%; in the assay on HT29 colon, 77.2%; in the assay on SNB-75 CNS it was 53.3%; in the assay on SNB-19 CNS, 86.5%; in the assay on U251 CNS, 77.9%; in the assay on PC-3 prostate, 69%. Also, the growth is 83.8% with SK-MEL-5 melanoma; 66.2% in the assay on UACC-62 melanoma; 65.3% with LOX IMVI melanoma; 108% with SK-MEL-28 melanoma; 103% in the assay with SK-MEL-2 melanoma; 73.2% in the assay with EKVX NSCLC. Moreover, the growth was 78.9% with SN12C renal; 65.6% with UO-31 renal; 126% in the assay with TK-10 renal; 84.4% with ACHN renal; 71.2% in the assay with CAKI-1 renal; 65.1% in the assay with A498 renal. Also, the growth is 75.6% in the assay on CCRF-CEM leukemia and 79.3% in the assay with MOLT-4 leukemia.

Turning to `C=C(CNCCc1ccc(O)cc1)[C@@H]1CC[C@]2(CO)CC[C@]3(C)[C@H](CC[C@@H]4[C@@]5(C)CCC(NCCO)C(C)(C)[C@@H]5CC[C@]43C)[C@@H]12` (stereo not given in full), the growth was -80.9% (active) in the assay with HCT-15 colon; -44.1% (active) in the assay with HT29 colon; -97.8% (active) in the assay with SNB-75 CNS; -73.2% (active) with SNB-19 CNS; -83.7% (active) in the assay with U251 CNS; -20.1% (active) in the assay with PC-3 prostate. For the same compound, the growth was -94.2% (active) in the assay on SK-MEL-5 melanoma; -80.8% (active) in the assay with UACC-62 melanoma; -84.1% (active) in the assay with LOX IMVI melanoma; -92.4% (active) in the assay on SK-MEL-28 melanoma; -81% (active) with SK-MEL-2 melanoma; -52.1% (active) in the assay on EKVX NSCLC. The growth with SN12C renal is -70.3% (active); in the assay on UO-31 renal, -96.1% (active); in the assay on TK-10 renal, -80.6% (active); with ACHN renal, -60.8% (active); with CAKI-1 renal it was -77.2% (active); in the assay with A498 renal it was 69.3%. Besides, the growth in the assay with CCRF-CEM leukemia was -19.7% (active); with MOLT-4 leukemia it was -19.2% (active).

As for `O=C(CSc1nc2ccc([N+](=O)[O-])cc2[nH]1)Nc1cccc(C(F)(F)F)c1`, the growth in the assay with HCT-15 colon is 23.5%; in the assay with HT29 colon, 11.3%; in the assay with SNB-75 CNS, 25.5%; with SNB-19 CNS it was 15.2%; with U251 CNS it was 16.4%; with PC-3 prostate, 9.66% (active). The growth in the assay with SK-MEL-5 melanoma was -1.54% (active); with UACC-62 melanoma, 6.34% (active); in the assay on LOX IMVI melanoma, 26.9%; in the assay with SK-MEL-28 melanoma, 22.2%; in the assay with SK-MEL-2 melanoma, -5.5% (active); in the assay with EKVX NSCLC, 23.9%. For the same compound, the growth is 9.37% (active) in the assay on SN12C renal; 8.44% (active) in the assay on UO-31 renal; 25.1% in the assay with TK-10 renal; 16% in the assay with ACHN renal; 1.15% (active) in the assay with CAKI-1 renal; -6.75% (active) in the assay on A498 renal. For the same compound, the growth in the assay with CCRF-CEM leukemia is 19%; in the assay with MOLT-4 leukemia it was 8.77% (active).

Take `Nc1c(C(=O)Nc2ccncc2)sc2nc3c(cc12)CCCCCC3`: the growth was 63.5% in the assay on HCT-15 colon; 41.9% in the assay on HT29 colon; 84.2% with SNB-75 CNS; 84.1% in the assay with SNB-19 CNS; 76.2% in the assay on U251 CNS; 90.3% in the assay on PC-3 prostate. The growth in the assay with SK-MEL-5 melanoma was 56.8%; in the assay on UACC-62 melanoma, 89.6%; with LOX IMVI melanoma it was 84.8%; with SK-MEL-28 melanoma, 88.6%; in the assay on SK-MEL-2 melanoma it was 94.2%; with EKVX NSCLC, 89.2%. For the same compound, the growth in the assay on SN12C renal was 86.4%; in the assay with UO-31 renal, 78.4%; in the assay with TK-10 renal, 90.2%; with ACHN renal, 108%; with CAKI-1 renal, 98%; in the assay on A498 renal it was 54.8%. The growth in the assay on CCRF-CEM leukemia was 68.1%; in the assay with MOLT-4 leukemia it was 70.3%.

`Cn1c(-c2ccc(Br)cc2)c(O)c(=O)c2c(F)cccc21`: the growth in the assay on HCT-15 colon is 23.9%; in the assay on HT29 colon, 36.6%; in the assay on SNB-75 CNS, 92.2%; in the assay with SNB-19 CNS, 52.8%; in the assay on U251 CNS, 34.3%; in the assay on PC-3 prostate, 105%. The growth in the assay with SK-MEL-5 melanoma is 54.2%; in the assay with UACC-62 melanoma it was 37.6%; in the assay on LOX IMVI melanoma it was 40.2%; in the assay with SK-MEL-28 melanoma it was 67.2%; in the assay with SK-MEL-2 melanoma, 87.1%; in the assay on EKVX NSCLC it was 56%. In addition, the growth in the assay on SN12C renal was 68.8%; with UO-31 renal, 26.3%; in the assay on TK-10 renal, 42.4%; in the assay with ACHN renal it was 37%; in the assay with CAKI-1 renal, 47.9%; in the assay on A498 renal it was 62.3%. Moreover, the results for the growth in the assay on CCRF-CEM leukemia and in the assay with MOLT-4 leukemia were 94.1% and 99%, respectively.

Regarding `CCOC(=O)c1cnc2ccccc2c1Cl`, the growth is 101% in the assay with HCT-15 colon; 101% in the assay with HT29 colon; 78.2% in the assay on SNB-75 CNS; 99.2% in the assay on SNB-19 CNS; 102% in the assay with U251 CNS; 90.9% with PC-3 prostate. Moreover, the growth was 88.1% in the assay on SK-MEL-5 melanoma; 95.2% with UACC-62 melanoma; 86.2% in the assay with LOX IMVI melanoma; 103% with SK-MEL-28 melanoma; 109% in the assay with SK-MEL-2 melanoma; 103% in the assay with EKVX NSCLC. Also, the growth was 102% in the assay on SN12C renal; 95.1% with UO-31 renal; 84.4% in the assay with TK-10 renal; 99.4% in the assay with ACHN renal; 94.8% in the assay with CAKI-1 renal; 56.6% in the assay with A498 renal. Besides, the results for the growth in the assay with CCRF-CEM leukemia and in the assay on MOLT-4 leukemia were 118% and 99.9%, respectively.

Take `COC(=O)c1cc(-c2ccc(OC)cc2)[nH]c1N/N=C/c1c(Cl)cccc1Cl`: the growth with HCT-15 colon is 16.4%; in the assay with HT29 colon it was -56.5% (active); with SNB-75 CNS, -10.6% (active); in the assay with SNB-19 CNS, 19.1%; in the assay on U251 CNS it was 7.09% (active); in the assay on PC-3 prostate it was 16.2%. The growth with SK-MEL-5 melanoma is -2.73% (active); with UACC-62 melanoma it was 21.3%; with LOX IMVI melanoma, 24.2%; with SK-MEL-28 melanoma it was 34%; with SK-MEL-2 melanoma it was 52.9%; in the assay on EKVX NSCLC it was 20.1%. In addition, the growth in the assay with SN12C renal is 26%; in the assay with UO-31 renal, 27.9%; in the assay with TK-10 renal, 47.8%; in the assay with ACHN renal, 39.3%; in the assay with CAKI-1 renal, -5.7% (active); in the assay on A498 renal, -2.53% (active). In addition, the growth with CCRF-CEM leukemia was 12.2%; in the assay with MOLT-4 leukemia, 12.4%.
